This is part of a sample that, as a whole, favours compounds with a hit. Of some 83,000 tested, about 20% had one in any assay.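 Single-concentration screen, 48 h exposure, 96-well plates. Endpoint: percent growth. Below 10 = active.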 Values without a mark were called inactive. Active and inactive are the calls of the source.

This test concerns U251 CNS. Kind of test: NCI-60 one-dose screen, 48 h (100 = growth as untreated, 0 = no growth, -100 = all killed). Particulars: 10 µM unless noted. As to the method: Growth inhibition of the U251 human tumor cell line is measured as a screen for anti-cancer activity. Cells are grown in 96 well plates and exposed to the test compound for 48 hours. Compounds are tested at a single concentration, which is 10^-5 M for most compounds. The reported endpoint is percent growth (GI% or GIPRCNT), where numbers from 0 - 100% represent growth inhibition, and numbers from -100% - 0 represent cell death. For example, a value of 40 represents 60% growth inhibition. A value of 0 means no net growth occurred over the course of the experiment. A value of -40 indicates 40% of cells at the beginning of the experiment died by the end of the experiment. A value of -100 means all cells are dead at the end of the experiment.
NCI-60 Human Tumor Cell Lines Screen was performed using the standard one-dose NCI protocol, which is described in more detail at https://dtp.cancer.gov/discovery_development/nci-60/default.htm.
Compounds with GIPRCNT values below 10 were considered active. Activity score was based on GIPRCNT using the following formula: […]
Score is 0 for GIPRCNT values of 100 or above, 50 for GIPRCNT values of 0, and 100 for GIPRCNT values of -100.
On to `CCc1onc(-c2ccc(OC)cc2)c1-c1ccccc1OCCN(CC)CC`, for which the growth is 93.9%.

Take `COc1cccc(/C(C)=N/NC(=O)CSc2nc3ccccc3c(=O)n2CCc2ccc(S(N)(=O)=O)cc2)c1`: the growth was -55.4% (active).

Turning to `O=C1Nc2ccc(Cl)cc2/C1=C\c1c(-c2ccc(F)cc2)nc2ccccn12`, the growth was 23.2%.

Regarding `CC(C)OC1OC(OC(C)C)C(OC(C)C)OC1OC(C)C` (stereo not given), the growth is 90.3%.

`NC(N)=N/N=C/c1cccc(Cl)c1Cl`: the growth is 73.3%.

Regarding `O=c1c2cc(Br)cc(Br)c2nc(-c2ccc(Cl)cc2)n1/N=C/c1cccc(F)c1`, the growth is 43.3%.

Regarding `CC(=O)Nc1c(Br)cc2c(c1Br)Cc1cc(Br)ccc1-2`, the growth was 12.8%.

Take `COc1cc(CN(CCC(O)N2CCCC2=O)Cc2ccc3c(c2)OCO3)cc(OC)c1OC` (stereo not given): the growth was 102%.

On to `COc1ccc(Nc2nc(N)nc3c(=O)[nH]ccc23)cc1`, for which the growth is 115%.

For the molecule `CNC(=O)OC1C(O[C@H]2C[C@H]3[C@@H]4CC=C5C[C@@H](O)CC[C@]5(C)[C@H]4CC[C@]3(C)[C@H]2[C@H](C)C(=O)CCC(C)C)OCC(O)C1OC1OCC(O)C(O)C1OC(=O)c1ccc(OC)cc1` (stereo not given in full), the growth is 1.48% (active).

On to `CN(C)c1ccc(C2(Cl)c3ccccc3N(C)c3ccccc32)cc1`, for which the growth was 1.47% (active).

For `NC(CCC(=O)NC(CS)C(=O)NCC(=O)O)C(=O)O` (stereo not given), the growth is 106%.

As for `COc1cccc(-c2cc(-c3cccs3)c(C#N)c(=O)[nH]2)c1`, the growth was 100%.

As to `Cc1nc(N)nc2c1CCC(Nc1ccccc1)S2` (stereo not given), the growth was 103%.

With `COC(=O)CSc1ccc(Cl)cc1`, the growth is 103%.

As for `COc1cc2ncnc(Nc3ccc(S(=O)(=O)Nc4nccs4)cc3)c2cc1OCCCN1CCOCC1`, the growth was 100%.

Turning to `C=CCCCCOc1cccc(/C=C2\N=C3SCCCN3C2=O)c1`, the growth was 92.7%.

`COc1ccc(-c2cc(C(=O)Nc3ccc(C)cc3)nc3[nH]c(=O)sc23)cc1`: the growth is 56.2%.

Consider `Clc1ccc(-c2cnc3c(-c4ccnc(N5CCNCC5)c4)cnn3c2)cc1`, for which the growth was -58.1% (active).

Take `COc1ccc2c(c1)OC1=C(C(=O)OC1)C2c1cc(OC)c2c(c1)OCCO2` (stereo not given): the growth is 20.5%.

Regarding `O=c1c2cc(Cl)ccc2oc2ccc(OCCCCCN3CCCCCC3)cc12`, the growth was 69.2%.

With `C=CCOc1ccc2c(C)cc(=O)oc2c1`, the growth is 89%.

`C=C1C(=O)O[C@H]2[C@H]1CC/C(COC(=O)NCc1[nH]nc3ccccc13)=C\CC[C@@]1(C)O[C@@H]21`: the growth is 27.5%.

As to `COc1cc(Cl)cc(-c2nn(C(=O)NCCN3CCOCC3)cc2-c2ccncc2)c1`, the growth was 57.7%.

Consider `N=C(N)c1ccc(-c2ccc(-c3ccco3)o2)cc1F`, for which the growth was -16.8% (active).

For `CCCCOC(=O)c1cc(O)c(O)c(O)c1`, the growth was 65.2%.

As to `CSc1nc(N)c2[nH]c(-c3cc4ccccc4[nH]c3=O)nc2n1`, the growth was 84.7%.

For `CC(C)=CC[C@@H]1CC2(CC=C(C)C)C(=O)C(OC3(C(=O)c4ccccc4)C(=O)C4(CC=C(C)C)C[C@@H](CC=C(C)C)C(C)(C)C(CC=C(C)C)(C4=O)C3=O)(C(=O)c3ccccc3)C(=O)C(CC=C(C)C)(C2=O)C1(C)C` (stereo not given in full), the growth is 5.76% (active).

On to `COc1cc([N+](=O)[O-])cc(OC)c1OC`, for which the growth is 106%.

For `Cc1ccncc1NC=O`, the growth is 101%.

In the case of `CCN(CC)c1ccc2c(cc1=O)[C@@H](NC(C)=O)CCc1cc(OC)c(OC)c(OC)c1-2`, the growth is 11.8%.

Turning to `COc1ccc(C(=O)C(CN(C)C)c2ccc(OC)cc2)cc1` (stereo not given), the growth is 69.2%.

With `O=[N+]([O-])c1ccc(SSc2ccc([N+](=O)[O-])cc2Cl)c(Cl)c1`, the growth is 89.6%.

In the case of `COc1cc(C2CC(c3ccc(Cl)cc3)=NN2C(C)=O)ccc1Oc1nc2c(c(=O)n(C)c(=O)n2C)n1C` (stereo not given), the growth is 80.7%.

Regarding `COc1ccc2nc3ccccc3c(NCc3ccc(Cl)cc3)c2c1`, the growth was 2.55% (active).

In the case of `CCN(CC)Cc1cc(Nc2ccnc3ccc(OC)cc23)ccc1O`, the growth was 35%.

`CS(=O)(=O)c1ccc(C(=O)N/N=C/c2ccccc2Cl)cc1`: the growth is 90.3%.

Take `COc1cc(C2CC(c3ccccc3)=NN2C=O)ccc1Oc1nc2c(c(=O)n(C)c(=O)n2C)n1C` (stereo not given): the growth was 86.5%.

For the molecule `COc1ncnc2[nH]cc(CN3CCN(c4ccc(F)cc4)CC3)c12`, the growth is 99.2%.

Consider `COc1ccc(-c2cc(-c3cc4ccccc4oc3=O)n(-c3ccccc3)n2)cc1`, for which the growth is 31.4%.

Values taken from PubChem BioAssay (NCI).
